This is a sample that favours compounds with a hit; in the whole collection about 2.3% have one here.
KOR antag MB – OPRK1 (human) antagonism, Maybridge screen; inhibition, % at 9 µM; hit rate 0.4% among 16,000; OPRK1 cells, antagonist mode, fluorescence readout; in the data active = inhibition above about 50%
Nox1 inh – inhibitors of human NADPH oxidase 1 (Nox1) | HT29 cells, luminol chemiluminescence ROS | hit rate 0.81% among 16,000 | Q9Y5S8 | inhibition, % at 6.7 µM | AID 1792
PME-1 Maybr inh – inhibitors of human PME-1 in Maybridge library. Q9Y570. recombinant PME-1, FP-Rh probe fluorescence polarization. inhibition, % at 9 µM. hit rate 0.5% among 16,000. AID 2291; in the data active = inhibition above about 30%
Target sequence (Q9Y570 whole entry, looked up): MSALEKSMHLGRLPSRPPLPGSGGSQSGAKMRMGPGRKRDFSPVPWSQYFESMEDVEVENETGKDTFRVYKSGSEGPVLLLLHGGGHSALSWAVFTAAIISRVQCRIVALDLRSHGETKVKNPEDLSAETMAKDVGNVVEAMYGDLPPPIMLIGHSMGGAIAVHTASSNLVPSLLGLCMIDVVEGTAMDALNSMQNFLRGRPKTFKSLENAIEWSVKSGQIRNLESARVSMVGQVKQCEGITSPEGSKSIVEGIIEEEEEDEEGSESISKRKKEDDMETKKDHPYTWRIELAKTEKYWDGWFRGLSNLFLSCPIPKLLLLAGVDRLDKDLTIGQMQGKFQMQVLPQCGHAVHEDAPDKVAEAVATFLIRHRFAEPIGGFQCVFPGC
NOTCH ag – activates NOTCH signaling in reporter cells; NOTCH signaling luciferase reporter cells, luminescence; activation, % at 2.5 µM; hit rate 0.4% among 15,000; AID 434982; in the data active = activation above about 2.2%
Luminol counter – counter-screen for Nox1 inhibitors: inhibitors of luminol chemiluminescence; HRP/luminol/H2O2 chemiluminescence counterscreen; inhibition, % at 6.7 µM; hit rate 0.4% among 16,000; AID 1823; note: reference of the scale not given here
TLR4 MyD88 blk – blocks binding of human TLR4 to MyD88. hit rate 0.06% among 16,000. inhibition, % at 10 µM. Cell-based TLR4-MyD88 binding inhibition assay. O00206; in the data active = inhibition above about 45%
A number is an active result; 0 = inactive; - = no result shown. Cut-off read from the data, not from the text of the source, unless noted: active = inhibition above about 75%; inactive = the rest.

SMILES	KOR antag MB	Nox1 inh	PME-1 Maybr inh	NOTCH ag	Luminol counter	TLR4 MyD88 blk
FC(F)(F)c1cccc(CSc2n[nH]c(=S)s2)c1	0	0	0	0	99	0
S=c1[nH]c2cccnc2s1	0	0	0	0	100	0
O=c1oc2ccccc2cc1-c1ccn[nH]1	0	0	0	0	0	0
CCOC(=O)C1=C(C)C(c2ccc(N(C)C)cc2Cl)NC(=O)N1 (stereo not given)	0	0	0	0	0	0
O=[N+]([O-])/C=C/c1c2ccccc2cc2ccccc12	72	0	0	0	0	0
CC(=O)Nc1ccc(NC(=O)Nc2ccccc2)cc1	0	0	0	0	0	0
O=C1NC(=S)N/C1=C\c1ccccc1Cl	0	0	0	0	75	0
CSc1cccc(NC(=S)NCCCO)c1	0	0	0	0	0	0
Cc1ccc(S(=O)(=O)NC(=O)Nc2ccc(N(C)C)cc2)cc1	0	0	41	0	0	0
FC(F)(F)c1cccc(-n2c(Cc3ccccc3)n[nH]c2=S)c1	0	0	0	0	0	0
COc1cc(C(=O)NNS(=O)(=O)c2ccc(Cl)cc2)c(-n2c(C)ccc2C)cc1OC	0	0	0	0	0	0
O=C1c2ccc3ccccc3c2-c2cccc3cccc1c23	0	0	40	0	0	0
Cc1cc(C(=O)Nc2ccccc2N2CCOCC2)c(C)o1	0	0	0	0	0	0
COc1cc(NC(=O)Nc2ccc(Cl)cc2)c(-n2c(C)ccc2C)cc1OC	0	0	74	0	0	0
FC(F)(F)Oc1ccc(OCc2n[nH]c(=S)n2-c2ccc(Cl)cc2)cc1	0	0	0	-	0	0
COc1ccc(OC)c(S(=O)(=O)NCc2ccc(S(N)(=O)=O)cc2)c1	0	0	0	0	0	0
COc1cccc(Cc2n[nH]c(=S)n2-c2ccc(Cl)cc2)c1	0	0	0	0	99	0
COc1ccc(Br)c(C(=O)NC(=S)Nc2ccc(F)cc2)c1	0	0	0	0	0	0
CCOC(=O)NNC(=S)Nc1ccccc1N1CCOCC1	0	0	0	0	98	0
N/C(=N\O)C1CCN(c2ncccc2[N+](=O)[O-])CC1	0	0	0	0	0	0
C=CCN(CC=C)/C(SC)=C(/C#N)C(N)=O	0	0	0	0	0	0
CSc1cccc(NC(=S)NCc2ccc(C#N)cc2)c1	0	0	61	0	0	0
N#C/C(=C\Nc1cnccn1)S(=O)(=O)c1ccc(Cl)cc1	0	0	0	0	0	0
Cc1nc(N)nc(N(C)C)n1	0	0	0	0	0	0
COc1cccc(Cc2n[nH]c(=S)n2Cc2ccco2)c1	0	0	0	0	99	0
SMILES	KOR antag MB	Nox1 inh	PME-1 Maybr inh	NOTCH ag	Luminol counter	TLR4 MyD88 blk
COc1ccccc1NC(N)=S	0	0	0	4.8	0	0
O=c1c([N+](=O)[O-])c[nH]n(-c2ccccc2)c1=O	0	0	0	0	0	0
O=C(NCc1cccnc1)C(=O)NC1CCCCNC1=O (stereo not given)	0	0	0	0	0	0
CN(C)c1cc(NC(=O)Nc2ccccc2)c2ccccc2n1	57	0	0	0	0	0
O=C(NNC(=O)c1ccc([N+](=O)[O-])o1)c1ccc2ccccc2c1	0	0	0	0	0	0
COC(=O)c1csc(S(=O)(=O)NC2CCCCNC2=O)c1OC (stereo not given)	0	0	0	0	0	0
CSC(=N)n1nc(SC)nc1N	0	0	0	2.8	0	0
Cc1ccc(NC(c2c(C)[nH]n(-c3ccccc3)c2=O)(C(F)(F)F)C(F)(F)F)cc1	0	0	0	0	0	0
CC(=O)/C(C=Nc1ccc(F)cc1)=C(\C)O	0	0	0	0	0	0
S=C(NNc1c(Cl)cncc1Cl)Nc1ccc(Cl)cc1Cl	62	0	0	0	0	0
CCn1c(-c2cccs2)n[nH]c1=S	0	0	0	0	100	0
OCCCNNC(=S)Nc1ccc(Cl)cc1Cl	0	0	0	0	0	0
COc1ccc(-n2c(-c3cccs3)n[nH]c2=S)cc1	0	0	0	0	98	0
C/C(=N\OC(=O)c1ccc(C(F)(F)F)cc1)c1csc2ccccc12	0	0	0	0	0	0
O=C(O)C(F)(F)C(F)(F)C(=O)NCc1cccc(Cl)c1	50	0	0	0	0	0
CC(=O)/C(C=Nc1cc(C)c(O)c(Cl)c1)=C(\C)O	0	92	0	0	0	0
O=C(NNC1OC[C@H](O)[C@H](O)[C@H]1O)c1cccnc1 (stereo not given in full)	0	0	0	0	0	0

Screening results: PubChem, The Scripps Research Institute Molecular Screening Center
